# Bioassay records deposited in PubChem BioAssay by National Center for Advancing Translational Sciences (NCATS).
# Shown are actives, neighbours in structure and some others; about 7.5% of the full set was active somewhere.
# FLuc counter – counter-screen for miR-21 project: firefly luciferase inhibitors or activators | purified FLuc, Km substrates, luminescence inhibition | AID 588342 | Potency, µM (highest dose often 57.5 µM), for the others: top-dose activity change, negative = inhibition, usual class: inhibitors | actives 6.9% (n = 360,000);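 also: plate controls were vehicle for no effect and reference inhibitor for full effect; nearly all actives have a fitted effect of over 55% in size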
# Target sequence (P08659 whole entry, looked up): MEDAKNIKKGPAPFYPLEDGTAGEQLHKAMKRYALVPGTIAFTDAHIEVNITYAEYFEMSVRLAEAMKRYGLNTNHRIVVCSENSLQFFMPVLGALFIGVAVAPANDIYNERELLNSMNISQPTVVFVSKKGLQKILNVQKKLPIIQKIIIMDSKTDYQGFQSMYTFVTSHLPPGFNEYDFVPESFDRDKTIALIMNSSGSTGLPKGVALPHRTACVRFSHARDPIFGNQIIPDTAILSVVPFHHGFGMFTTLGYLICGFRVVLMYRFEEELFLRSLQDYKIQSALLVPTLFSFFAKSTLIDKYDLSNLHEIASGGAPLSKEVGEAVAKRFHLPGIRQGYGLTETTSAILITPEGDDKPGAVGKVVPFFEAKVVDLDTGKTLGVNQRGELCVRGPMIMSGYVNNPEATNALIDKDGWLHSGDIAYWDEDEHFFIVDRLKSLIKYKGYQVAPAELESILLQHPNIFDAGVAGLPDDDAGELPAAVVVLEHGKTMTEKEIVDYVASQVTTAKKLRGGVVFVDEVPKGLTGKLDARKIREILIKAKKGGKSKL
#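 Purified P. pyralis luciferase, 10 nM final, with Km-level 10 uM D-luciferin and 10 uM ATP in 50 mM Tris acetate pH 7.5, 10 mM Mg acetate, 0.01% Tween-20, 0.05% BSA; 6-point qHTS titration about 60 µM downward; luminescence read.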
# ELG1 genotoxic – genotoxicity induction in ELG1-luciferase HEK293T cells; HEK293T ELG1-luciferase reporter, luminescence, 16 h; Potency, µM (doses to about 46 µM), without a hit: top-dose activity change, positive = activation, usual class: activators; actives 1.3% (n = 330,000); also: % of control where 0% means no effect; nearly all actives have a fitted effect of over 60% in size
#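 ELG1-luciferase HEK293T cells, 2,000/well; compound pinned in; 16 hr, 37 °C, 5% CO2; ONE-Glo, 30 min RT; luminescence on CCD imager.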
# Luc counter – counter-screen: inhibitors of Kinase-Glo firefly luciferase. Kinase-Glo luciferase, ATP luminescence, 8 min. Potency, µM (highest dose often 38.3 µM), inactives show at the top dose activity change, negative = inhibition, hits mostly inhibitors. actives 0.28% (n = 200,000). AID 1379; also: % is scaled to controls: 0 for no effect and ±100 for the full control effect; nearly all actives have a fitted effect of over 60% in size
#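 Recombinant Kinase-Glo luciferase, 10 uM ATP (linear range), luciferin; imidazole pH 7.2 / KCl / MgCl2 / Tween / BSA buffer; 8 min RT; luminescence.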
# SMN2 splice up – SMN2 splice variant enhancement | HEK293 SMN2-luciferase splicing reporter, luminescence, 30-36 h | Potency, µM (highest dose often 46.1 µM), without a hit: top-dose activity change, positive = activation, usual class: activators | actives 2.8% (n = 210,000); also: % of control where 0% means no effect; nearly all actives have a fitted effect of over 55% in size
#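 qHTS luciferase splicing reporter: luminescence rises when SMN2 exon 7 is included in transfected HEK293 cells. Compound exposure lasted 30-36 h at 37C, with 4.5 mM final sodium butyrate as control, followed by a ONE-Glo read.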
# NPC1 promoter act – activates the NPC1 promoter | actives 2.4% (n = 320,000) | Huh7 NPC1 promoter luciferase reporter, 24 h | Potency, µM (highest dose often 9.22 µM), without a hit: at the top dose activation, most hits filed as activators | AID 485313; also: % of control where 0% means no effect; nearly all actives have a fitted effect of over 60% in size
#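 Quantitative HTS used a cell-based reporter: Huh7 cells stably bearing the NPC1 promoter upstream of luciferase were treated with compounds for 24 h, and promoter activation was read as luminescence.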
# Rab9 promoter act – activators of Rab9 promoter; Huh7 Rab9 promoter-luciferase reporter, luminescence, 24 h; Potency, µM (top dose mostly 9.22 µM), for inactives: top-dose activation, negative = inhibition, usual class: activators; actives 2.8% (n = 320,000); also: % of control where 0% means no effect; nearly all actives have a fitted effect of over 60% in size
#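 Measured in stably transfected Huh7 cells bearing a Rab9 promoter–luciferase construct: 24 h compound treatment at 37 °C, followed by luminescence detection.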
# * hit, by the source's call; ? = inconclusive; . = no result given; [ ] = dose if it differs, or a comment. Calls follow the shape of the dose curve; as a rule, active = well fitted curve in the direction sought with a large enough effect; inconclusive = small, poorly fitted or top-dose-only effect, or another doubt; inactive = no such curve, though single readings can be large; an effect the other way counts as inactive or inconclusive. Potency is read from the fitted curve at half-maximal effect.
SMILES,FLuc counter,ELG1 genotoxic,Luc counter,SMN2 splice up,NPC1 promoter act,Rab9 promoter act
COc1ccc(C(=O)CC(=O)c2ccccc2O)cc1OC,?,?,-0.7%,?,10.6%,-3.6%[1.84 µM]
CCC(=O)Nc1ccc2nc(C3CC3)n(Cc3ccc(C(C)(C)C)cc3)c(=O)c2c1,1.51µM*,1.64µM*,.,.,0.316µM*,?
CCOC(=O)CN1C(=O)S/C(=C/C=C/c2ccc(N(C)C)cc2)C1=O,4.78µM*,?,-5.0%,?,?,3.55µM*
O=C(/C=C/c1ccc([N+](=O)[O-])cc1)NCCc1ccccc1,3.9%,2.4%,-4.3%,5.0%,-0.6%,-0.2%
CC(C)OCCCNC1=C(Cl)C(=O)c2ccccc2C1=O,13.5µM*,4.1%,.,.,13.7%,12.6%
COc1ccc(C(=O)Oc2ccc(/C=N/O)cc2)cc1,6.01µM*,8.4%,0.8%,-7.8%,0.7%,-5.5%
Cc1cccc(-c2nc(-c3ccc4c(c3)[nH]c(=O)n4C)no2)c1,1.1%,.,.,.,.,.
Cc1cc(-c2ccccc2)nc(N/N=C/c2ccc(O)cc2O)n1,?,0.0%,.,.,2.6%,4.0%
COc1ccccc1-c1cc(=O)c2cccc(OC)c2o1,.,.,-2.6%,22.9%,.,.
CCCCOc1ccc2ccccc2c1C=O,21.3µM*,12.1%,-6.9%,-0.6%,19.6%,20.0%
Cc1ccc(/C=C2\C(=N)N3N=C(CC(=O)N4CCOCC4)SC3=NC2=O)o1,-19.5%,1.8%,.,.,-1.0%,1.5%
CCc1cccc(NC(=O)Cn2nc3c4cc(F)ccc4n(Cc4cccc(C)c4)cc-3c2=O)c1,-2.5%,.,.,.,.,.
O=C(O)CSc1nc(-c2ccccc2)nc2c1oc1ccccc12,21.3µM*,-0.3%,-3.7%,-7.1%,3.0%,-2.9%
O=C(Cc1cccs1)N/N=C/C=C/c1ccccc1,-10.6%,12.6%,-1.5%,?,?,?
O=C(CSCc1ccc(F)cc1)Nc1ccccc1,-21.8%,8.6%,1.4%,6.4%,4.9%,-2.2%
COc1ccc(/C=C2\SC(=O)N(CCNC(=O)CN3C(=O)NC4(CCCC4)C3=O)C2=O)cc1,3.0%,3.6%,.,.,10.6%,23.6%
CCCn1nnc(NC(=O)c2cccc(Cl)c2)n1,-16.8%,5.9%,-6.9%,?,28.3%,21.6%
Cc1c(Cl)cccc1-n1nnc(-c2nc(-c3ccc4c(c3)OCO4)no2)c1C,3.01µM*,.,.,.,.,.
CC(Oc1ccccc1F)C(=O)Nc1ccc2ccccc2c1 (stereo not given),?,2.0%,1.9%,3.55µM*,-3.7%,5.0%
COc1cccc(-c2noc(C3CCCN(C(=O)CC(C)(C)C)C3)n2)c1 (stereo not given),0.6%,-4.2%,-1.1%,.,-7.8%,-3.3%
Cc1cccc(OC(C)C(=O)N2CCC(c3nc4ccccc4o3)CC2)c1C (stereo not given),-14.6%,.,.,.,.,.
Cc1nc(NC(=O)/C=C/c2ccc(F)cc2)sc1C(=O)N(C)C,16.9µM*,7.3%,2.1%,26.6%,0.5%,-5.2%
O=C(COCc1cc(-c2ccc3c(c2)OCO3)on1)Nc1cccnc1,21.3µM*,2.4%,.,.,-4.7%,-0.9%
Cc1ccn2cc(-c3cccc([N+](=O)[O-])c3)nc2c1,0.675µM*,0.461µM*,?,1.78µM*,0.562µM*,?
CCOC(=O)c1c(C)oc2c1c(C(c1cccnc1)N1CCN(C)CC1)c(O)c1ccccc12 (stereo not given),-3.1%[2.3 µM],?,4.7%,.,0.0%,9.0%
SMILES,FLuc counter,ELG1 genotoxic,Luc counter,SMN2 splice up,NPC1 promoter act,Rab9 promoter act
Cn1c(CNc2ccc(O)cc2)nc2ccccc21,13.5µM*,?,.,.,?,?
CCN(CC)c1ccc2nc3c(=O)n(C)c(=O)n(C)c3nc2c1,-19.7%,.,.,-17.6%,.,.
CCc1ccc(CN2CCc3nc(Nc4ccc5c(c4)OCCO5)ncc3C2)cc1,-17.6%,.,.,.,.,.
O=C(CN1C(=O)c2ccccc2S1(=O)=O)c1ccc(O)c(O)c1,-3.3%,7.2%,.,.,17.9%,?
CCCC(=O)Nc1ccc(NC(=O)Cc2ccccc2)cn1,0.2%,-1.8%,-2.1%,-14.5%,1.5%,2.0%
N#C/C(=N\Nc1ccccc1)C(=N)N1CCOCC1,?,1.3%,6.0%,75.8%,4.7%,5.1%
CCCOc1ccc(/C=N/NC(=O)CSc2ccccn2)cc1OC,10.7µM*,13.1%,.,.,1.9%,?
CC(C)=CC(=O)Nc1ccc(Cl)cc1,10.7µM*,?,-7.0%,14.1µM*,1.58µM*,1.41µM*
CCOc1ccc(C2C(=O)N(C3CCCCC3)CC(=O)N2Cc2ccccc2OC)cc1OC (stereo not given),-8.5%,.,.,.,.,.
COc1ccc2[nH]c3nc(SC(C)C)nnc3c2c1,0.338µM*,7.6%,-13.1%,?,0.708µM*,0.794µM*
COc1ccccc1NC(=O)c1ccc(Br)c(S(=O)(=O)N2CCCC2)c1,?,-14.9%,.,.,0.3%,-10.9%
COc1cc(-c2nnc(CSc3nnc(Nc4ccc(Oc5ccccc5)cc4)s3)o2)cc(OC)c1OC,9.53µM*,-2.4%,-0.7%,12.6%,15.3%,14.3%
COc1cccc(NC(=O)c2oc3ccccc3c2NC(=O)c2ccc(OC(C)C)cc2)c1,2.69µM*,.,.,9.6%,.,.
Cc1[nH]n(-c2ccccc2)c(=O)c1N=Nc1ccccc1,4.78µM*,?,-0.8%,14.1µM*,?,?
COc1ccc(C(=O)CC(=O)c2ccccc2O)cc1,12µM*,?,.,.,?,25.4%
Clc1ccc(OCc2cn3cccnc3n2)c2ncccc12,?,15.8µM*,-4.4%,11.2µM*,?,?
Brc1ccc(/C=N/Nc2ccccn2)cc1,6.75µM*,?,-0.3%,.,?,3.55µM*
CCn1ccc(C(=O)Nc2ccc(Cl)cn2)n1,19µM*,?,-6.2%,?,3.16µM*,3.98µM*
O=C(O)C/C(=C\c1cc2c(cc1Br)OCO2)c1nc2ccccc2s1,-6.0%,-0.2%,.,.,-1.9%,-6.0%
Fc1ccc(/C=N/Nc2ccccn2)cc1,10.7µM*,?,-6.3%,81.3%,27.7%,3.55µM*
COCCCNC(=O)c1cc(-c2cccnc2)nc2ccc(S(=O)(=O)N3CCC(C)CC3)cc12,-3.6%,.,.,.,.,.
CCc1ccc(C2CC(=O)N(c3cccc(C(F)(F)F)c3)C3=C2C(=O)OC3)cc1 (stereo not given),1.7%,.,.,11.7%,.,.
CCOC(=O)c1nc2sc3c(c2c(=O)[nH]1)CCCC3,19µM*,-6.0%,-3.0%,3.0%,0.8%,-1.1%
COc1ccc(N=C2S/C(=C\c3ccc(C)s3)C(=O)N2CC(C)C)cc1,0.1%,-5.3%,-6.6%,-0.2%,-2.7%,-0.2%
